Results on 23 compounds are retold here after PubChem BioAssay (NCATS).

“And” between values parts separate entries of the source, which are not always exact repeats. Equal entries are not always repeated. A number with no mark means an inactive call. Results filed as inconclusive are left out. A call without a number means that no potency is given here. The source made the active and inactive calls. Unless noted, calls come from the whole dose curve; as a rule, active = well fitted curve in the direction sought with a large enough effect; inconclusive = small, poorly fitted or top-dose-only effect, or another doubt; inactive = no such curve, though single readings can be large; an effect the other way counts as inactive or inconclusive.

System in one experiment: not listed separately
As to the kind of experiment: Cell Viability - LYMP1-002 - Assay at 24 hr (AID 993). The conditions noted are these: LYMP1-002 lymphoblastoid cells viability; series mostly up to 92.2 µM. The gist of the method:
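CellTiter-Glo luminescence (intracellular ATP) after 24 h compound exposure, 37 C, in LYMP1-002 human lymphoblastoid cells; decreased ATP taken as cytotoxicity. AC50 from standard Hill fit of concentration-response curves.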
Turning to `Cc1ccc(-c2cc(C(F)(F)F)nn2-c2ccc(S(N)(=O)=O)cc2)cc1`, the call was inactive.

Turning to `CC(C)C(=O)Nc1ccc([N+](=O)[O-])c(C(F)(F)F)c1`, the outcome was inactive.

Take `Cn1c(=O)c2[nH]cnc2n(C)c1=O`: the compound was classed as inactive.

On to `COc1ccc(CCN(C)CCCC(C#N)(c2ccc(OC)c(OC)c2)C(C)C)cc1OC` (stereo unspecified), for which the compound was called inactive.

Turning to `Cc1cn([C@H]2C=C[C@@H](CO)O2)c(=O)[nH]c1=O`, the call was inactive.

With `Clc1ccc(C(c2ccccc2Cl)C(Cl)Cl)cc1` (stereo unspecified), the compound was called inactive.

As for `CC(COc1ccccc1)N(CCCl)Cc1ccccc1` (stereo unspecified), the compound was classed as inactive.

As for `COc1ccc2[nH]cc(CCNC(C)=O)c2c1`, the compound was called inactive.

With `Cn1c(=O)c2c(ncn2C)n(C)c1=O`, the compound was called inactive.

Turning to `O=c1c(-c2ccc(O)cc2)coc2cc(O)cc(O)c12`, the outcome was inactive.

Consider `Cc1cn([C@H]2C[C@H](N=[N+]=[N-])[C@@H](CO)O2)c(=O)[nH]c1=O`, for which the compound was classed as inactive.

System in a further experiment: not listed separately
As to the kind of experiment: Cell Viability - LYMP1-002 - Assay at 40 hr (AID 994). Note: nearly all actives have a fitted effect of over 60% in size. Note: potency is the fitted concentration of half-maximal effect. The conditions noted are these: LYMP1-002 lymphoblastoid cell viability; series mostly up to 92.2 µM. The procedure, abridged:
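qHTS cytotoxicity; 2500 cells/well, 5 hr 37 C settle, compound 40 hr 37 C. CellTiter-Glo, 30 min RT, luminescence (ATP). Concentration-response, Hill fit → AC50. Pos. ctrl tetraoctylammonium bromide.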
On to `Cc1ccc(-c2cc(C(F)(F)F)nn2-c2ccc(S(N)(=O)=O)cc2)cc1`, for which the Potency result was “inactive”.

For the compound `CC(C)C(=O)Nc1ccc([N+](=O)[O-])c(C(F)(F)F)c1`, the Potency result was “inactive”.

For `Cn1c(=O)c2[nH]cnc2n(C)c1=O`, the Potency entry was “inactive”.

In the case of `COc1cc2c(c(OC)c1OC)-c1ccc(OC)c(=O)cc1[C@@H](NC(C)=O)CC2`, the Potency was 31.6 nM (active).

With `Cc1cn([C@H]2C=C[C@@H](CO)O2)c(=O)[nH]c1=O`, the Potency result was “inactive”.

For the compound `Clc1ccc(C(c2ccccc2Cl)C(Cl)Cl)cc1` (stereo unspecified), the Potency result is “inactive”.

Consider `CC(COc1ccccc1)N(CCCl)Cc1ccccc1` (stereo unspecified), for which the Potency entry was “inactive”.

As for `COc1ccc2[nH]cc(CCNC(C)=O)c2c1`, the Potency result is “inactive”.

As to `Cn1c(=O)c2c(ncn2C)n(C)c1=O`, the Potency result is “inactive”.

In the case of `O=c1c(-c2ccc(O)cc2)coc2cc(O)cc(O)c12`, the Potency entry is “inactive”.

In the case of `Cc1cn([C@H]2C[C@H](N=[N+]=[N-])[C@@H](CO)O2)c(=O)[nH]c1=O`, the Potency result is “inactive”.

Another experiment concerns the target alpha-glucosidase (Oryza sativa, rice) (UniProt Q653V4). As to the kind of experiment: Counterscreen for Glucocerebrosidase Inhibitors: qHTS Assay for Rice alpha-Glucosidase at pH 5.0 (AID 997). The conditions noted are these: rice alpha-glucosidase enzyme activity; series mostly up to 76.9 µM. The procedure, abridged: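 Endpoint fluorogenic assay at pH 5.0: compounds (0.7 nM to 77 uM) titrated against 4 nM rice enzyme and 400 uM 4-MU-alpha-glucoside for 20 min at room temperature; NaOH/glycine stop, read ex 365/em 440 nm, Hill-fitted AC50.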
A general note: The purpose of a counterscreen is to sort out artefacts and off-target activity.
In the case of `O=C(C1CCCCC1)N1CC(=O)N2CCc3ccccc3C2C1` (stereo unspecified), the compound was classed as inactive.

Regarding `C[C@](N)(Cc1ccc(O)c(O)c1)C(=O)O`, the call was inactive.

For the compound `COc1cc2c(c(OC)c1OC)-c1ccc(OC)c(=O)cc1[C@@H](NC(C)=O)CC2`, the result was inactive.

`CN1C(C(=O)Nc2ccccn2)=C(O)c2ccccc2S1(=O)=O`: the call was inactive.

Regarding `Cc1cn([C@H]2C=C[C@@H](CO)O2)c(=O)[nH]c1=O`, the compound was called inactive.

As for `Cc1ccc(C(=O)Nc2ccc(S(=O)(=O)O)c3cc(S(=O)(=O)O)cc(S(=O)(=O)O)c23)cc1NC(=O)c1cccc(NC(=O)Nc2cccc(C(=O)Nc3cc(C(=O)Nc4ccc(S(=O)(=O)O)c5cc(S(=O)(=O)O)cc(S(=O)(=O)O)c45)ccc3C)c2)c1`, the compound was called inactive.

For `Clc1ccc(C(c2ccccc2Cl)C(Cl)Cl)cc1` (stereo unspecified), the compound was classed as inactive.

Take `O=C(Nc1ccc([N+](=O)[O-])cc1Cl)c1cc(Cl)ccc1O`: the call was inactive.

On to `COc1ccc2[nH]cc(CCNC(C)=O)c2c1`, for which the outcome was inactive.

In the case of `Cn1c(=O)c2c(ncn2C)n(C)c1=O`, the compound was called inactive.

As for `CCc1cccc2c3c([nH]c12)C(CC)(CC(=O)O)OCC3` (stereo unspecified), the call was inactive.

System in another experiment: not listed separately
As to the kind of experiment: qHTS Assay for Lipid Storage Modulators (AID 1519; calls by dose curve). The conditions noted are these: Drosophila S3 cells, BODIPY lipid droplet/cell ratio, laser cytometry; at 25.7 µM (top of the series); cells loaded with oleic acid. The procedure, abridged: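 Cells seeded at 5,000 per well were treated with compounds over a concentration series and loaded with oleic acid (400 uM, as added). Lipid droplet fluorescence (488 nm excitation, 500-530 nm channel) was read by laser-scanning cytometry and normalized to 20 uM Triacsin C.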
For orientation: In qHTS, concentration-response curves come from the screen itself.
Take `CN1C(C(=O)Nc2ccccn2)=C(O)c2ccccc2S1(=O)=O`: the activity change, negative = inhibition was -1.27%.

Take `OCCN(CCO)c1nc(N2CCCCC2)c2nc(N(CCO)CCO)nc(N3CCCCC3)c2n1`: the activity change, negative = inhibition is -0.0376%.

For the compound `COc1ccc2[nH]cc(CCNC(C)=O)c2c1`, the activity change, negative = inhibition is 1.02%.

Staying with this experiment, now noted: Drosophila S3 cells, BODIPY lipid droplet/cell ratio, laser cytometry; at 57.5 µM (top of the series); cells loaded with oleic acid.
As to `O=C(C1CCCCC1)N1CC(=O)N2CCc3ccccc3C2C1` (stereo unspecified), the activity change, negative = inhibition was 2.76%.

For `C[C@](N)(Cc1ccc(O)c(O)c1)C(=O)O`, the activity change, negative = inhibition was 1.88%.

For `Cc1ccc(-c2cc(C(F)(F)F)nn2-c2ccc(S(N)(=O)=O)cc2)cc1`, the activity change, negative = inhibition is 7.63%.

With `CCC1(C)CC(=O)NC1=O` (stereo unspecified), the activity change, negative = inhibition is 5.33% and 1.46%.

Turning to `CC(C)(Oc1ccc(C2CC2(Cl)Cl)cc1)C(=O)O` (stereo unspecified), the activity change, negative = inhibition is 1.98%.

As for `CCOC(=O)c1ncn2c1CN(C)C(=O)c1cc(F)ccc1-2`, the activity change, negative = inhibition is -0.292%.

For the compound `Cc1cn([C@H]2C=C[C@@H](CO)O2)c(=O)[nH]c1=O`, the activity change, negative = inhibition is 1.52%.

As to `Cc1ccc(C(=O)Nc2ccc(S(=O)(=O)O)c3cc(S(=O)(=O)O)cc(S(=O)(=O)O)c23)cc1NC(=O)c1cccc(NC(=O)Nc2cccc(C(=O)Nc3cc(C(=O)Nc4ccc(S(=O)(=O)O)c5cc(S(=O)(=O)O)cc(S(=O)(=O)O)c45)ccc3C)c2)c1`, the activity change, negative = inhibition was 2.55% and 9.29%.

With `Clc1ccc(C(c2ccccc2Cl)C(Cl)Cl)cc1` (stereo unspecified), the activity change, negative = inhibition was 11.4% and -0.0471%.

As to `CC(COc1ccccc1)N(CCCl)Cc1ccccc1` (stereo unspecified), the activity change, negative = inhibition is 6.18%.

With `COc1ccc2[nH]cc(CCNC(C)=O)c2c1`, the activity change, negative = inhibition is 11.3% and -5.62% and 7.48%.

As to `Cn1c(=O)c2c(ncn2C)n(C)c1=O`, the activity change, negative = inhibition is 9.95% and -17.6%.

As for `Cc1ccccc1N1C(=O)c2cc(S(N)(=O)=O)c(Cl)cc2NC1C` (stereo unspecified), the activity change, negative = inhibition was 5.05% and -0.764%.

`O=c1c(-c2ccc(O)cc2)coc2cc(O)cc(O)c12`: the activity change, negative = inhibition was -6.97%.

On to `CCc1cccc2c3c([nH]c12)C(CC)(CC(=O)O)OCC3` (stereo unspecified), for which the activity change, negative = inhibition is 2.38% and -6.74%.
